The campaign covered roughly 320,000 compounds. About 3,100 (0.97%) were called active. The sample holds actives, similar compounds and a random draw of the others, so the mix is not that of the screen. A number with no mark means an inactive call.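 Rule for the calls: active = mean replicate inhibition of at least 70% and a set share of replicates each scoring 70 or more; inconclusive = meets just one of the two criteria; inactive = fails both criteria.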
target: Scavenger receptor class B member 1 (Mus musculus) (UniProt Q61009); assay: inhibitors of SR-BI mediated HDL lipid uptake, primary screen, ldlA[mSR-BI] cells, fluorescence, single point (AID 488896); details: ldlA[mSR-BI] CHO cells, DiI-HDL uptake fluorescence, 3 h; at 12.5 µM; stronger effect = higher value;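 note: 0% = median of neutral control wells and 100% = median of positive control wells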
Sequence (Q61009 whole entry, looked up): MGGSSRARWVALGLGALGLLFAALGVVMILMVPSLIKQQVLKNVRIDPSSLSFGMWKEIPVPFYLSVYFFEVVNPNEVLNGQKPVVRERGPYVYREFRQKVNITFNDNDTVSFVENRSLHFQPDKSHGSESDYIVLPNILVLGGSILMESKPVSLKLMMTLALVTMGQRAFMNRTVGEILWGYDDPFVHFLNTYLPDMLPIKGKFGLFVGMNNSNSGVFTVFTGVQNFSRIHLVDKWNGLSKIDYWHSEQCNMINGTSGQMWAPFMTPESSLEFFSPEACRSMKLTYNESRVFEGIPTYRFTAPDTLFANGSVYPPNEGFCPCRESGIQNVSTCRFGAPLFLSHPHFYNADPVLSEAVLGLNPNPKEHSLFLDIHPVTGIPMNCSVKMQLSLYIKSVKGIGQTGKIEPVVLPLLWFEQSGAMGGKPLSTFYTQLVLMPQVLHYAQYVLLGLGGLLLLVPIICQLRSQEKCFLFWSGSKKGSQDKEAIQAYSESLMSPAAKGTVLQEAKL

Structure (SMILES) | inhibition
CN(C)S(=O)(=O)Oc1ccccc1C(=O)Nc1ccccc1Cl | 79.9% (active)
CC1(C)N=C(N)NC(Nc2ccc(Cl)cc2)=N1 | -10.1%
O=C(CSc1nnc(-c2c[nH]c3ccccc23)n1-c1ccc(F)cc1)NCc1ccco1 | 20.6%
Cc1cccc(NC(=S)N2CCC(C(=O)c3ccc(F)cc3)CC2)c1 | 14.1%
CCN1/C(=C/C(=S)Nc2ccccc2)Sc2ccccc21 | 80.2% (active)
O=C1C[C@@H]2c3c(cccc3CN1Cc1ccccc1)C[C@@H](O)[C@H]2O | -2.09%
Cn1c(=O)[nH]c2c(c(C(=O)O)nn2C)c1=O | -13.4%
O=C(N/N=C/c1sc(N2CCCCC2)nc1-c1cccs1)c1cccnc1 | 76.7% (active)
CCCCCC(=O)Nc1ccc(C(=O)N/N=C/c2ccc([N+](=O)[O-])cc2)cc1 | 92.9% (active)
O=C(OCCOc1ccccc1Cl)c1cc(S(=O)(=O)N2CCCCC2)ccc1N1CCOCC1 | -9.43%
CCc1c(Nc2ccccc2Cl)nc(N)[nH]c1=O | -15.3%
COc1ccc(-c2c(C)cc3oc(=O)cc(-c4ccccc4)c3c2C)cc1OC | 66.6%
COc1ccccc1C(=O)NC(=S)Nc1ccccc1N1CCCCC1 | 49.6%
COc1cc(/C=N/NC(=O)c2ccoc2C)ccc1OCCN1CCCCC1 | 3.01%
COc1ccc(CNC2CCCCC2)cc1 | -32.1%
Oc1[nH]c2ccccc2c1N=Nc1c(F)c(F)c(F)c(F)c1F | 15.7%
COCCNc1cc(-c2ccccc2)nc2cc(-c3cccc(F)c3)nn12 | 71.2% (active)
COc1ccc(OC)c(Nc2nc(-c3ccc(O)c(O)c3)cs2)c1 | 108% (active)
COc1cccc(NC(=O)CN2CCN(c3nc(-c4cccc(OC)c4)cs3)CC2)c1 | 19.1%
Cc1ccc2occ(/C=N/NC(=O)c3ccccc3C)c(=O)c2c1 | -16.4%
COc1ccc(/C=N/NC(=O)c2cc(-c3cccc(C)c3)nc3ccccc23)cc1O | 66.3%
CCOC(=O)COc1ccc([N+](=O)[O-])cc1 | -24.5%
O=C1c2ccccc2C(=O)C1C(=O)C1CC1 | -19.4%

Structure (SMILES) | inhibition
CCCCN1CC(COCc2ccccc2)OCCS1(=O)=O (configuration not stated) | -17.3%
CC(=O)OCC1(O)CC23CCC4c5ccoc5CCC4(C)C2CCC1C3 (configuration not stated) | 30.4%
COc1ccc(CCN2CC(C(=O)OCC(=O)NCc3ccccc3Cl)CC2=O)cc1OC (configuration not stated) | -1.72%
COc1ccc(CCC(=O)Nc2ccc(Cl)c(S(=O)(=O)N3CCOCC3)c2)cc1OC | 60.3%
O=C(NNC(=O)c1cc(S(=O)(=O)N2CCCCC2)ccc1Cl)c1ccccc1O | 108% (active)
N#Cc1c(NC(=O)c2ccc(N3CCOCC3)c([N+](=O)[O-])c2)sc2c1CCCC2 | 83.7% (active)
CCOc1cc(NC(=S)NCCCOC)c(OCC)cc1NC(=O)c1ccco1 | 28.5%
COc1ccc(S(=O)(=O)N2CCCCC2)cc1NC(=O)c1cc([N+](=O)[O-])ccc1N1CCOCC1 | 23.2%
COc1ccc(NC(=S)NCC2CCN(c3ccc(OC)cc3)C2)cc1 (configuration not stated) | 27.5%
COc1ccc(CC(=O)NC(C)c2ccc(Cl)c(Cl)c2)cc1S(=O)(=O)N1CCOCC1 (configuration not stated) | 4.63%
CCOC(=O)c1nc(Nc2ccc(C(=O)OC)cc2)c2ccccc2n1 | 33.7%
COc1cc(/C=N/NC(=O)Cc2ccccc2)cc(OC)c1OC | 3.39%
CCC(C(=O)OCC(=O)Nc1c(Cl)cc(Cl)cc1Cl)c1ccccc1 (configuration not stated) | -13.8%
COCCNC(=S)N/N=C/c1c(C)[nH]c2ccccc12 | 2.4%
CCOc1ccc(NC(=O)CN(C)C(=O)Cc2sc(C)nc2-c2ccc(F)cc2)cc1OCC | 73.5% (active)
COc1ccc(C(CNC(=O)c2ccc(S(=O)(=O)Nc3ccccc3C)cc2)N2CCOCC2)cc1 (configuration not stated) | -2.84%
CN(C(=O)c1cccc(NC(=O)Cc2cccc(NC(=O)C3CCCN(C(=O)C4CC4)C3)c2)c1)C1CCC1 (configuration not stated) | 31.6%
COC1=NC2=NCCN2C(OC)=N1 | -7.98%
CCOC(=O)/C(=N\Nc1ccccc1[N+](=O)[O-])c1csc(Nc2ccccc2)n1 | 106% (active)
CC(C)c1ccc(C=NNc2ccc([N+](=O)[O-])cn2)cc1 | -2.92%
C=CCn1c(=O)n(C)c2c(=O)n(C)c(=O)n(C)c21 | 1.14%
CC(C)C[C@H]1CN([C@@H](CC(C)C)CN2CCC[C@@H]2CN2C(=O)C(=O)NC[C@@H]2Cc2ccccc2)C(=O)C(=O)N1CCc1ccccc1 | 20.9%
CCOC(=O)N1CCN(CC(=O)Nc2ccc(F)cc2)CC1 | -2.83%

Structure (SMILES) | inhibition
COc1ccc(CCNc2nc(-c3cccc(NC(C)=O)c3)cs2)cc1OC | 75.5% (active)
C/C(=N\NC(=O)c1ccc2ccccc2c1)c1cccnc1 | -22.1%
c1ccc(-c2c[nH]c(-c3ccccc3)c2)cc1 | 9.83%
CCOc1cc(C=NNC(=O)CCCC(=O)NN=Cc2ccc(O)c(OCC)c2)ccc1O | 7.36%
COc1ccc(CCN(C(=O)COc2ccccc2)c2nc(-c3ccccc3)cs2)cc1OC | 24.1%
Cc1ccc(C)c(S(=O)(=O)N(C)c2ccc(OC(=O)C3CCN(C(=O)c4ccc(F)cc4)CC3)cc2)c1 | 12.3%
COc1ccc(C(CNC(=O)c2cccc(NS(=O)(=O)c3ccc(C)c(F)c3)c2)N2CCCC2)cc1 (configuration not stated) | -24.5%
Nc1cc2c(cc1Br)-c1ccc(F)cc1C2=O | 22.3%
COc1cc2c(cc1OC)C1C(=O)c3cc(OS(C)(=O)=O)c(OC)cc3C1N(C)C2=O (configuration not stated) | -1%
CC(C)CC(=O)N1CCN(Cc2ccccc2Br)CC1 | 82.7% (active)
COc1ccccc1C(=O)c1ccccc1C(=O)c1ccccc1 | 6.29%
COc1cccc2oc(CCc3ccccc3)cc(=O)c12 | -4.54%
O=C(Nc1ccc(NC(=O)c2ccc3c(c2)OCO3)cc1)c1cccc(Cl)c1 | -14.8%
Cc1ccccc1N1CCN(C(=O)c2cccnc2)CC1 | -2.45%
CCCCCC(=O)NC(=S)NNC(=O)c1ccc([N+](=O)[O-])cc1 | 11.5%
CC/C(=C\c1ccc(Cl)cc1)c1ccncc1 | 29.1%
O=C(c1cccnc1)N(Cc1ccccc1)C(=O)c1cccnc1 | -2.46%
O=C(c1ccc2c(c1)C(=O)N(Cc1ccncc1)C2=O)N1CCN(S(=O)(=O)c2ccc(OC(F)(F)F)cc2)CC1 | -23.1%
COc1ccc(/C=N/Nc2cc(N3CCOCC3)nc(C)n2)c(OC)c1 | 52.8%
CC(=O)Nc1cccc(-c2csc(Nc3cccc(C)n3)n2)c1 | 76.4% (active)
COC(=O)c1cc(Oc2ccc(S(=O)(=O)N3CCOCC3)cc2[N+](=O)[O-])cc(C(=O)OC)c1 | 70.8% (active)
COc1ccc(NC(=S)NCCN2CCC(C)CC2)cc1 | 1.02%
CCOC(=O)[C@H]1[C@H]2COc3ccc(Br)cc3[C@@H]2N2C(=O)CN(C)C(=O)[C@@]12C | -11.5%

Structure (SMILES) | inhibition
COc1ccc(C(=O)Nc2nc(-c3ccc(OC)cc3)c(-c3ccc([N+](=O)[O-])cc3)s2)cc1 | 32.2%
O=C(O)c1ccc(S(=O)(=O)c2ccccc2)s1 | -1.03%
COc1ccc(C)cc1Nc1nc(C)nc2c1oc1ccccc12 | -8.2%
COc1ccc(/C(C)=N\NC(=O)c2ccc(-c3ccccc3)cc2)c(F)c1 | 67.1%
Cc1cc([N+](=O)[O-])ccc1NC(=O)c1ccc(NC(=O)C(C)C)cc1 | 74.9% (active)
Cc1cccc(Nc2nc(-c3ccccc3)cs2)n1 | 52.4%
COc1ccc(Cl)cc1C=CC=NNC(=O)c1ccncc1 | 70%
O=c1c2ccccc2ncn1CCc1ccncc1 | -5.47%
O=C(O)/C=C\C(=O)Nc1ccc(OCc2ccccc2)cc1 | -11.2%
O=c1ccn([C@@H]2O[C@H](CNS(=O)(=O)c3cc4ccccc4s3)[C@@H](O)[C@H]2O)c(=O)[nH]1 | -11%
CN(C)c1ccc(/C=N/Nc2cc(N3CCOCC3)nc(N3CCOCC3)n2)cc1 | 78.8% (active)
O=C(COC(=O)c1ccc(O)cc1O)NC(=O)c1ccccc1 | -38.7%
Nc1cccc(-c2cc(-c3ccccc3)nc(-c3cccc(N)c3)n2)c1 | 102% (active)
CC(C)CN1CC(C)C(=O)N(c2ccccc2)C1=S (configuration not stated) | -3.77%
CC1CN(Cc2ccccc2)C(=S)NC1=O (configuration not stated) | -4.96%
Nc1ncnc2c1cnn2C1CC(O)C(CO)O1 (configuration not stated) | -3.29%
NC(=O)C1(N2CCCCC2)CCN(C(=S)Nc2ccc(Cl)cc2)CC1 | -24.6%
Cc1csc(NC(=O)Nc2ccccc2[N+](=O)[O-])n1 | 2.45%
O=C(Cc1ccc([N+](=O)[O-])cc1)NCCc1ccc2c(c1)OCO2 | 30.8%
CCC(=O)c1ccc(OCC(=O)Nc2ccc(N3CCCCC3)cc2)cc1 | 35.5%
CN(CCc1ccccc1)C(=O)c1cccc(NC(=O)Cc2cccc(NC(=O)C3CCCN(C(=O)C4CCC4)C3)c2)c1 (configuration not stated) | 26.9%
CCOc1ccc2c(c1)C(c1ccc(C)cc1)=NNC(c1ccc(C)cc1)=N2 | 85.5% (active)
CCC1CCCCN1C(=S)Nc1ccc(C(C)=O)cc1 (configuration not stated) | -13.3%

— PubChem BioAssay AID488896 (Broad Institute, 2010)
